Reference: the supplement of paper PMC10849652
Of roughly 7,900 targets only a part is listed; those with a hit were picked by preference. About 0.6% of all pairs of compound and target were hits. A number with no mark means an inactive call.

Legend:
Assay in all cases: log2 fold change, soluble protein after heating vs DMSO (PISA); higher = thermal stabilisation; K562 cells, 10 uM, 30 min; active = over 0.2 and 3.5 SD of the protein, either way, in both replicates (recomputed)
bafetinib = compound: Cc1ccc(NC(=O)c2ccc(CN3CC[C@H](N(C)C)C3)c(C(F)(F)F)c2)cc1Nc1nccc(-c2cncnc2)n1 [bafetinib]
Method in brief: (§1)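 Thermal stability values are relative to control samples and come from duplicates. They are expressed as log2 fold changes. For measurement, K562 cells (2×10^6 cells/mL) received 10 μM compound for 30 min, and aliquots were heated for 3 min over 48°C-58°C, pooled, and extracted at 4°C in PBS with 0.5% NP-40. Soluble protein, the supernatant after 21,000xg for 90 min, was quantified by TMTpro 16plex LC-MS/MS with equalised channel sums.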

[1] = compound: Cc1cccc(CC(=O)N2CCc3c2ccc(-c2cn(C)c4ncnc(N)c24)c3F)n1
Method in brief: as §1

nilotinib = compound: Cc1cn(-c2cc(NC(=O)c3ccc(C)c(Nc4nccc(-c5cccnc5)n4)c3)cc(C(F)(F)F)c2)cn1 [nilotinib]
Method in brief: as §1

[2] = compound: Cc1nc(Nc2n[nH]c3c2CN(C(=O)N[C@H](CN(C)C)c2ccccc2)C3(C)C)c2sccc2n1
Method in brief: as §1

dasatinib = compound: Cc1nc(Nc2ncc(C(=O)Nc3c(C)cccc3Cl)s2)cc(N2CCN(CCO)CC2)n1 [dasatinib]
Method in brief: as §1

[3] = compound: Cc1ncc(-c2ccnc(Nc3ccc(S(C)(=O)=O)cc3)n2)n1C(C)C
Method in brief: as §1

[4] = compound: Cn1cc(-c2ccc3c(c2)CCN3C(=O)Cc2cccc(C(F)(F)F)c2)c2c(N)ncnc21
Method in brief: as §1

[5] = compound: Cn1cc(-c2ccc3nnc(C(F)(F)c4ccc5ncccc5c4)n3n2)cn1
Method in brief: as §1

tipifarnib = compound: Cn1cncc1[C@@](N)(c1ccc(Cl)cc1)c1ccc2c(c1)c(-c1cccc(Cl)c1)cc(=O)n2C [tipifarnib]
Method in brief: as §1

mubritinib = compound: FC(F)(F)c1ccc(/C=C/c2nc(COc3ccc(CCCCn4ccnn4)cc3)co2)cc1 [mubritinib]
Method in brief: as §1

Chain of UniProt P04035 (P04035 whole entry, looked up): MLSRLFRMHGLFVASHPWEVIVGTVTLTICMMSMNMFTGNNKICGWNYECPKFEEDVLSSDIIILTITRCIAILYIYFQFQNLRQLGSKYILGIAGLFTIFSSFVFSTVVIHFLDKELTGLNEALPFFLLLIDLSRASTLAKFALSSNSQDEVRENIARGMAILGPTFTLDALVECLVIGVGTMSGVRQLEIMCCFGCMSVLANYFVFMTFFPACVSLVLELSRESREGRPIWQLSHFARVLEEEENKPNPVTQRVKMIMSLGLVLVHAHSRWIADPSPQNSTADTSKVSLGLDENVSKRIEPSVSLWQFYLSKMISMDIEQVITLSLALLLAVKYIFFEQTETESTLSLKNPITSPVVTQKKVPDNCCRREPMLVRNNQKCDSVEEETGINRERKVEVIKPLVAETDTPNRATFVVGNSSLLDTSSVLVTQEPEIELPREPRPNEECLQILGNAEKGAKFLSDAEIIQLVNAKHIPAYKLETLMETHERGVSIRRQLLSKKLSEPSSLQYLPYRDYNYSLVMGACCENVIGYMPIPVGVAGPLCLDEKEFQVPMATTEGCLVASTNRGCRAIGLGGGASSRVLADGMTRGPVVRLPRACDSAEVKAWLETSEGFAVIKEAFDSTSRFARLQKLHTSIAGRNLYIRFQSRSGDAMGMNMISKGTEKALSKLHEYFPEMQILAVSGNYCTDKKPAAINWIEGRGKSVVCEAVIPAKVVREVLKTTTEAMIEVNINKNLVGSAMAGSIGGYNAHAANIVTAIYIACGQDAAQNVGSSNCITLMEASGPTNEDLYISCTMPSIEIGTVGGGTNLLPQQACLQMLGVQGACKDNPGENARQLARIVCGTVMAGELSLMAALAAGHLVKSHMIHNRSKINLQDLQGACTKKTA
Chain of UniProt P31943 (P31943 whole entry, looked up): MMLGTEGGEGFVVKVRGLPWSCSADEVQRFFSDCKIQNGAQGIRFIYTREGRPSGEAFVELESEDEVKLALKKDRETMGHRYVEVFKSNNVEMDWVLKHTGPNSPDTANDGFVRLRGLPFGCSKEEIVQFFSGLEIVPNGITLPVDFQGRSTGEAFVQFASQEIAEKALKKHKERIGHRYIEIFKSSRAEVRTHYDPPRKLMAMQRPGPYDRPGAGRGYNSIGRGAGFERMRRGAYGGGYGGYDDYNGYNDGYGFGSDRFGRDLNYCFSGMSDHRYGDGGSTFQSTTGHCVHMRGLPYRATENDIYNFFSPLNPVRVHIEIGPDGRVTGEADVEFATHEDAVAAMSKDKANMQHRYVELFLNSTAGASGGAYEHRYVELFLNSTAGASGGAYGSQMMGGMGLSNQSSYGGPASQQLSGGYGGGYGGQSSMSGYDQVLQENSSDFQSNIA
Chain of UniProt P29084 (P29084 whole entry, looked up): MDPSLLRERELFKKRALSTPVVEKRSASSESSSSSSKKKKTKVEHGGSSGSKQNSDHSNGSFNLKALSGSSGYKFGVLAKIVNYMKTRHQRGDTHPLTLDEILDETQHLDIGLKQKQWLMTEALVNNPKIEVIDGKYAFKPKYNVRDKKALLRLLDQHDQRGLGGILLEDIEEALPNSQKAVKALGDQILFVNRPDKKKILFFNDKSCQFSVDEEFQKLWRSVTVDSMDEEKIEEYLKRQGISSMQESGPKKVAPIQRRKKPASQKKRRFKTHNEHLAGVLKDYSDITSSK
Chain of UniProt Q9H6D7 (Q9H6D7 whole entry, looked up): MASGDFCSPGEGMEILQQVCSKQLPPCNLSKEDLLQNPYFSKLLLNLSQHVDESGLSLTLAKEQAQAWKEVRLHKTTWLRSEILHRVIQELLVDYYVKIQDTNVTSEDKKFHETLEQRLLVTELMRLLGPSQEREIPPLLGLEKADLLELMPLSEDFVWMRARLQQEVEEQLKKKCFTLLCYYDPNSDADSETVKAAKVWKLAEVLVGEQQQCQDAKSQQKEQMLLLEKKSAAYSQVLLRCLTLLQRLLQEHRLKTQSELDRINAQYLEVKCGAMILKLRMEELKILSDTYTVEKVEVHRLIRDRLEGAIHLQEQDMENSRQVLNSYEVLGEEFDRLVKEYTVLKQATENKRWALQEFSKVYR
Chain of UniProt Q8IWJ2 (Q8IWJ2 whole entry, looked up): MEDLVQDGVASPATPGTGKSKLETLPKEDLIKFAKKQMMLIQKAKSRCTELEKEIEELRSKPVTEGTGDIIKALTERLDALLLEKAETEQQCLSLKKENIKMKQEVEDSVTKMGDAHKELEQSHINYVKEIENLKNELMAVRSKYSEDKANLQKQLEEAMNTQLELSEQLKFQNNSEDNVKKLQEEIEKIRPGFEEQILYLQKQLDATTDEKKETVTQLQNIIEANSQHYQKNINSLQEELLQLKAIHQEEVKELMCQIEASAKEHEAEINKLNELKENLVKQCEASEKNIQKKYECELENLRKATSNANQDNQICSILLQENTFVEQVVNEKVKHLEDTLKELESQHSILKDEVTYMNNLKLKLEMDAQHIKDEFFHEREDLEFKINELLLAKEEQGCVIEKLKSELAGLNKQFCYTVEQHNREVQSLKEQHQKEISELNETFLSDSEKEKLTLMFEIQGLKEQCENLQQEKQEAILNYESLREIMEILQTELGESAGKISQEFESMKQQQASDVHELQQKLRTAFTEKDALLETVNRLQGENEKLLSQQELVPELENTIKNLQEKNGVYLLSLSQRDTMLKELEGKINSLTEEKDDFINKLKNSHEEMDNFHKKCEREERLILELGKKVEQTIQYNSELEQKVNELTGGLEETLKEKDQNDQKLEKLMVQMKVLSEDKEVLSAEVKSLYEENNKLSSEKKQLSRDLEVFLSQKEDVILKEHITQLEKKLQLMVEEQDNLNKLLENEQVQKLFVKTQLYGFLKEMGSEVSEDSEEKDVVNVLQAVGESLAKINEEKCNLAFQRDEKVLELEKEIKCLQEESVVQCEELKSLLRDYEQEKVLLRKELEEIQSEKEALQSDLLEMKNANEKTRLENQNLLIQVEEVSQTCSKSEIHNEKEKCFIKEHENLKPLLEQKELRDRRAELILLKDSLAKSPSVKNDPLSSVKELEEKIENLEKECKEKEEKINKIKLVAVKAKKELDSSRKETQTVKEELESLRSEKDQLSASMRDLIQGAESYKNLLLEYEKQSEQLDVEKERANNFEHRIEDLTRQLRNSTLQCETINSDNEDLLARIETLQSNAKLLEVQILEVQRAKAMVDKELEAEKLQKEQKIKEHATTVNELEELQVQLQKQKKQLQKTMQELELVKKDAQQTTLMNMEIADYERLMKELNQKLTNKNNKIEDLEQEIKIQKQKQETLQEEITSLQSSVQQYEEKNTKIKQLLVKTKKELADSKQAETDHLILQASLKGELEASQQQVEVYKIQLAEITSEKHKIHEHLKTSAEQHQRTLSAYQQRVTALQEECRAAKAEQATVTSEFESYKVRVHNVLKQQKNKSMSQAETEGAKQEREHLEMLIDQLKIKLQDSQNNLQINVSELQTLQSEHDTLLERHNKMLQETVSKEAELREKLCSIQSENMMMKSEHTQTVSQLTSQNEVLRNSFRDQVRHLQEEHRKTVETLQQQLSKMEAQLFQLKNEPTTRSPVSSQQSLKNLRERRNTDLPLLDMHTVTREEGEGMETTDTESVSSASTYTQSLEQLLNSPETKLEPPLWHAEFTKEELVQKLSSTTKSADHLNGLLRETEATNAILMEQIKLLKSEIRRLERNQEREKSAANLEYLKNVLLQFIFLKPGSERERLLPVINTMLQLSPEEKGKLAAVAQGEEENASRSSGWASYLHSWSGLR
Chain of UniProt O94925 (O94925 whole entry, looked up): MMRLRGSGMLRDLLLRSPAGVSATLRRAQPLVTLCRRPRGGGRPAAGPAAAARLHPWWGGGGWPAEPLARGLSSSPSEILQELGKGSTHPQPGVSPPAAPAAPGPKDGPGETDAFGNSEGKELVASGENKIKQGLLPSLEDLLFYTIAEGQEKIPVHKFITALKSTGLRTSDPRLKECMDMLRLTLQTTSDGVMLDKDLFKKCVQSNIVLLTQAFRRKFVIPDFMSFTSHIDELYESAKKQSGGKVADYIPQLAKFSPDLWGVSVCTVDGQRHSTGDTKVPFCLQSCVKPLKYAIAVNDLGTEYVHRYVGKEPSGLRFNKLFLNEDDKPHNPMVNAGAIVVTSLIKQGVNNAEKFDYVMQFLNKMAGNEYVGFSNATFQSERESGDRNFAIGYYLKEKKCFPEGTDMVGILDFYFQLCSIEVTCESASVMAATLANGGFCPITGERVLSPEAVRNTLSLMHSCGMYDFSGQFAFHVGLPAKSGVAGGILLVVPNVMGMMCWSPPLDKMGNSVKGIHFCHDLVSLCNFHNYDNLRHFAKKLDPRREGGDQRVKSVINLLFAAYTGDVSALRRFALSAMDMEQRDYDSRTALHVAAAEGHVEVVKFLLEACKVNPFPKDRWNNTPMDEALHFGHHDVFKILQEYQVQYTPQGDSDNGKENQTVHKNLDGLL
Chain of UniProt P0CL80 (P0CL80 whole entry, looked up): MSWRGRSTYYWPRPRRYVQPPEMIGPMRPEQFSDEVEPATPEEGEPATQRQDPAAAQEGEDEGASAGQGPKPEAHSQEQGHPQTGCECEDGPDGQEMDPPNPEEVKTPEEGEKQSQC
Chain of UniProt Q03013 (Q03013 whole entry, looked up): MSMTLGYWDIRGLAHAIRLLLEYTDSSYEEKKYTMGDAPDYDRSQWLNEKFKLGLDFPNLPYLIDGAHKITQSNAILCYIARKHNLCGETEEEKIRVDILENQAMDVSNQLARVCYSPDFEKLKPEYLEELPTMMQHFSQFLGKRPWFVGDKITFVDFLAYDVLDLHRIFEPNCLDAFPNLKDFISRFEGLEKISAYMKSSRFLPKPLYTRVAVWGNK
Chain of UniProt Q9H0R8 (Q9H0R8 whole entry, looked up): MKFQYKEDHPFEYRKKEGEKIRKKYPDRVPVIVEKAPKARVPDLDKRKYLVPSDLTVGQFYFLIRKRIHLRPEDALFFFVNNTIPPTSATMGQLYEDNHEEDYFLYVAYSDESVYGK

Target | log2 fold change (bafetinib) | log2 fold change [1] | log2 fold change (nilotinib) | log2 fold change [2] | log2 fold change (dasatinib) | log2 fold change [3] | log2 fold change [4] | log2 fold change [5] | log2 fold change (tipifarnib) | log2 fold change (mubritinib)
HEATR5B (UniProt Q9P2D3) | -0.007 | 0.014 | -0.049 | -0.066 | -0.119 | 0.072 | -0.029 | -0.012 | -0.052 | 0.034
IDH3A (UniProt P50213) | -0.016 | 0.021 | -0.027 | -0.006 | -0.005 | -0.024 | 0.045 | 0.021 | -0.001 | 0.06
HPCAL1 (UniProt P37235) | -0.09 | 0.027 | -0.076 | 0.033 | -0.031 | -0.028 | -0.011 | 0.053 | -0.032 | 0.016
GOPC (UniProt Q9HD26) | 0.233 | -0.131 | 0.009 | 0.05 | -0.081 | 0.021 | -0.005 | -0.02 | 0.127 | -0.226
HAX1 (UniProt O00165) | -0.103 | 0.029 | -0.113 | -0.174 | -0.044 | 0.069 | -0.028 | -0.068 | -0.112 | 0.001
HNRNPC isoform 2 (UniProt P07910) | 0.159 | -0.228 | 0.054 | -0.099 | 0.425 | -0.286 | -0.431 | -0.173 | 0.596 | -0.268
GSTM4 (UniProt Q03013) | 0.021 | 0.002 | 0.001 | 0.088 | 0 | -0.018 | 0.026 | -0.141 | -0.023 | -0.08
FAM91A1 (UniProt Q658Y4) | -0.01 | 0.07 | -0.007 | 0.073 | -0.048 | 0.01 | 0.021 | -0.015 | -0.004 | 0.052
GABARAPL1 isoform 2 (UniProt Q9H0R8) | -0.171 | 0.006 | -0.05 | -0.028 | -0.031 | 0.017 | -0.016 | 0.003 | -0.075 | 0.044
GLS isoform 3 (UniProt O94925) | 0.045 | 0.028 | -0.238 | -0.162 | -0.282 | 0.046 | -0.097 | 0.114 | -0.208 | -0.492 (active)
HNRNPH2 (UniProt P55795) | 0.056 | 0.006 | -0.09 | -0.231 | -0.061 | -0.103 | -0.021 | 0.041 | -0.236 | -0.115
HAT1 (UniProt O14929) | -0.115 | 0.017 | 0.004 | -0.035 | -0.044 | -0.025 | 0.024 | 0.006 | 0.004 | -0.033
GSTT1 (UniProt P30711) | -0.019 | -0.144 | 0.056 | -0.019 | 0.143 | -0.033 | 0.014 | 0.043 | -0.065 | 0.012
HMGCR isoform 3 (UniProt P04035) | 0.008 | 0.016 | -0.241 | 0.015 | -0.027 | -0.087 | -0.023 | -0.062 | -0.021 | 0.1
HMOX2 (UniProt P30519) | 0.006 | 0.048 | 0.002 | -0.08 | -0.141 | -0.006 | 0.067 | 0.003 | 0.27 (active) | 0.062
FLNA (UniProt P21333) | 0.011 | 0.059 | -0.056 | -0.025 | -0.158 | 0.059 | -0.053 | 0.007 | -0.176 | 0.112
GALNT2 (UniProt Q10471) | -0.046 | 0.041 | -0.07 | -0.066 | -0.004 | 0.056 | 0.032 | -0.018 | 0.008 | 0.008
GLB1 (UniProt P16278) | -0.418 (active) | -0.009 | 0.013 | 0.017 | 0.061 | 0.004 | -0.006 | 0.016 | 0.039 | -0.009
FASTKD1 (UniProt Q53R41) | 0.098 | -0.021 | -0.183 | 0.54 (active) | -0.168 | -0.053 | 0.217 | -0.064 |  | 
GAGE12F (UniProt P0CL80) | -0.092 | -0.284 (active) | 0.052 | -0.085 | 0.009 | -0.015 | -0.004 | -0.035 | 0.053 | 0.085
FBL (UniProt P22087) | 0.29 | -0.039 | 0.094 | -0.017 | 0.454 | -0.01 | -0.337 | -0.097 | 0.301 | -0.241
GEMIN2 (UniProt O14893) | -0.154 | -0.124 | -0.045 | 0 | 0.049 | -0.027 | -0.039 | -0.095 | 0.08 | -0.048
HIC2 (UniProt Q96JB3) | 0.065 | 0.006 | 0.075 | -0.446 (active) | 0.071 | -0.181 | -0.124 | -0.032 | -0.051 | -0.051
GLUD2 (UniProt P49448) | 0.234 | 0.02 | 0.478 (active) | 0.21 | -0.021 | -0.031 | 0.265 (active) | -0.028 | 0.079 | 0.041
HIST2H3A (UniProt Q71DI3) | 0.198 | -0.183 | -0.054 | -0.068 | 0.215 | -0.032 | -0.258 | -0.054 | 0.031 | -0.037
HAUS4 (UniProt Q9H6D7) | -0.069 | 0.023 | 0.08 | 0.086 | 0.178 | 0.567 | -0.045 | -0.051 | -0.115 | -0.547
GTF2E2 (UniProt P29084) | 0.031 | 0.03 | -0.082 | -0.108 | -0.241 | 0.005 | -0.016 | 0.044 | 0.051 | -0.02
IDI1 isoform 2 (UniProt Q13907) | -0.019 | -0.038 | 0.049 | 0.022 | 0.002 | -0.01 | 0.096 | -0.012 | 0.018 | 0.054
HNRNPH1 (UniProt P31943) | 0.004 | 0.037 | -0.141 | -0.236 | -0.083 | -0.116 | 0.022 | 0.055 | -0.124 | -0.044
GCC2 (UniProt Q8IWJ2) | 0.033 | -0.045 | -0.14 | -0.071 | -0.011 | 0.119 | -0.032 | 0.02 | 0.051 | -0.088
